The panel holds about 79,000 compounds, 15% with a hit somewhere; the sample as a whole holds those more often. Values without a mark were called inactive. Active and inactive are the calls of the source. Cut-off read from the data, not from the text of the source: active = growth inhibition above about 70%; inactive = the rest.
What was measured:
[1] = NCI Yeast Anticancer Drug Screen. Data for the rad50 strain (AID 155);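 note: 0% = growth of vehicle-only cultures of the same strain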; details: S. cerevisiae rad50 strain growth inhibition, active compounds read high
How it was run: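 Genetically altered yeast (DNA repair pathway); compound treatment; growth inhibition vs vehicle ctrl.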

[2] = NCI Yeast Anticancer Drug Screen. Data for the mec2-1 strain (AID 157); details: S. cerevisiae mec2-1 strain, active compounds read high
How it was run: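 Compounds were applied to mec2-1 yeast cells. Their growth was then compared with that of vehicle-treated cultures to give growth inhibition.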

[3] = NCI Yeast Anticancer Drug Screen. Data for the sgs1 mgt1 strain (AID 161);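 note: 0% = growth of cultures given vehicle only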; details: S. cerevisiae sgs1 mgt1 strain, active compounds read high
How it was run: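 This yeast growth screen uses a strain with defined DNA-repair lesions; compound-treated growth is compared with vehicle-treated growth.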

[4] = NCI Yeast Anticancer Drug Screen. Data for the cln2 rad14 strain (AID 165);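 note: 0% = growth equal to vehicle treated cultures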; details: S. cerevisiae cln2 rad14 strain, active compounds read high
How it was run: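 Strain: cln2 rad14 yeast, altered in cell cycle control and DNA damage repair. Read-out: growth inhibition vs vehicle.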

[5] = NCI Yeast Anticancer Drug Screen. Data for the bub3 strain (AID 167); details: S. cerevisiae bub3 mutant strain, active compounds read high
How it was run: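 Yeast carrying a defined mutation is treated with each compound, and growth is compared with that of vehicle-exposed cells to give inhibition.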

[6] = NCI Yeast Anticancer Drug Screen. Data for the mlh1 rad18 strain (AID 175); details: S. cerevisiae mlh1 rad18 strain growth inhibition, active compounds read high
How it was run: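 A repair-deficient yeast strain is exposed to test compound, and growth is scored relative to vehicle-treated controls.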

[7] = at 5.0 µM (retest, dose inferred, filed as 0.5)
[8] = at 50.0 µM (retest, dose inferred, filed as 5.0)

SMILES | growth inhibition [1, 7] | growth inhibition [1, 8] | growth inhibition ([1]; at 50.0 µM) | growth inhibition [2, 7] | growth inhibition [2, 8] | growth inhibition ([2]; at 50.0 µM) | growth inhibition [3, 7] | growth inhibition [3, 8] | growth inhibition ([3]; at 50.0 µM) | growth inhibition [4, 7] | growth inhibition [4, 8] | growth inhibition ([4]; at 50.0 µM) | growth inhibition [5, 7] | growth inhibition [5, 8] | growth inhibition ([5]; at 50.0 µM) | growth inhibition [6, 7] | growth inhibition [6, 8] | growth inhibition ([6]; at 50.0 µM)
Cc1ccnc2[nH]c3ccccc3c(=O)c12 | 29% | 98% (active) | 81.5% (active) | 38% | 98% (active) | 69.5% | 18% | 96% (active) | 65.5% | 30% | 96% (active) | 21.4% | 15% | 96% (active) | 65.2% | 36% | 99% (active) | 77.7% (active)
CCCCCCC(/C=C/c1ccccc1)=N\O | 0% | 96% (active) | 98.8% (active) | -1% | 96% (active) | 98.7% (active) | 6% | 96% (active) | 98.8% (active) | -10% | 96% (active) | 98.2% (active) | -2% | 94% (active) | 98.8% (active) | 2% | 95% (active) | 99.2% (active)
O=C(/C=C/c1cccnc1)c1cc(Cl)ccc1O | 3% | 61% | 86.9% (active) | 3% | 40% | 23.9% | -3% | 22% | 56.9% | 1% | 24% | 26.6% | 1% | 71% (active) | 5.2% | 5% | 48% | 42.5%
CCOc1ccc2nc(C)cc(C)c2c1 | -1% | 75% (active) | 26.6% | -23% | 31% | -13.4% | -7% | 60% | -0.25% | 1% | 2% | 34.5% | -8% | 63% | -17.2% | -4% | 63% | 38.6%
S=C(Nc1cc(Cl)c(Cl)cc1Cl)SCc1ccccc1 | 14% | 97% (active) | 98.7% (active) | 8% | 99% (active) | 99.3% (active) | 30% | 99% (active) | 99.2% (active) | 12% | 98% (active) | 97.8% (active) | 39% | 99% (active) | 99.2% (active) | 55% | 99% (active) | 99% (active)
Oc1cc(Br)cc2cc(Br)cnc12 | 92% (active) | 98% (active) | 84.4% (active) | 89% (active) | 98% (active) | 89.5% (active) | 95% (active) | 98% (active) | 80.5% (active) | 96% (active) | 96% (active) | 84.8% (active) | 92% (active) | 97% (active) | 85.5% (active) | 96% (active) | 98% (active) | 78.3% (active)
ClC1(c2ccccc2)c2ccccc2-c2ccccc21 | -26% | 98% (active) | 92.2% (active) | 4% | 99% (active) | 95.6% (active) | -6% | 98% (active) | 83.9% (active) | -1% | 92% (active) | 8.7% | 4% | 98% (active) | 95.8% (active) | 0% | 94% (active) | 97.1% (active)
Cc1cc(Cl)ccc1N1C(=O)C(=O)C(c2nc3ccccc3o2)C(=O)C1=O | 31% | 98% (active) | 86.3% (active) | 21% | 99% (active) | 64.7% | 38% | 98% (active) | 88.8% (active) | 31% | 98% (active) | 79.9% (active) | 22% | 96% (active) | 49.1% | 25% | 96% (active) | 87.8% (active)
c1ccc2nc(C[n+]3cccc4ccccc43)ccc2c1 | 86% (active) | 99% (active) | 97.5% (active) | 73% (active) | 99% (active) | 97.8% (active) | 70% (active) | 97% (active) | 58.4% | 72% (active) | 99% (active) | 80% (active) | 64% | 98% (active) | 97.9% (active) | 73% (active) | 98% (active) | 97.1% (active)
CN1CCN(CCn2c3c4ccccc4ccc3c3oc(=O)c4ccccc4c32)CC1 | 40% | 95% (active) | 38.5% | -13% | 97% (active) | 89.7% (active) | 28% | 96% (active) | 91.2% (active) | 22% | 92% (active) | 90.4% (active) | 19% | 97% (active) | 91.8% (active) | 13% | 97% (active) | 90.8% (active)
O=C(O)C1CC[N-]CC1.O=C(O)C1CC[N-]CC1.[Cl][Pt+2]([Cl])([Cl])[Cl] | 30% | 90% (active) | 97.6% (active) | 2% | 94% (active) | 85.2% (active) | 38% | 94% (active) | 94.1% (active) | 0% | 97% (active) | 81.7% (active) | 17% | 93% (active) | 90.2% (active) | 25% | 94% (active) | 88.8% (active)
c1ccc(OCCN2CCN(CCOc3ccccc3)CC2)cc1 | 21% | 29% | 71.7% (active) | 31% | 45% | 32.2% | 41% | 55% | 67.1% | 45% | 47% | 76.4% (active) | 43% | 53% | 56.7% | 44% | 61% | 44.1%
O=C1/C(=C(/Br)I)c2ccccc2-c2ccccc21 | 98% (active) | 87% (active) | 7.85% | 99% (active) | 91% (active) | 58.9% | 96% (active) | 94% (active) | 64.3% | 53% | 90% (active) | 44% | 99% (active) | 89% (active) | 75.7% (active) | 99% (active) | 88% (active) | 59%
Nc1ccc2c(S(=O)(=O)O)cc(S(=O)(=O)O)cc2c1 | 3% | 0% | -21.6% | 2% | -1% | -6.25% | 0% | -2% | -10.4% | 3% | 2% | 61.4% | 2% | -2% | 6.3% | 1% | -1% | -31.4%
Cc1ccc(/C=N/NC(N)=S)cc1C | -6% | 18% | 45.1% | -4% | 3% | 10.8% | -5% | 9% | 61.7% | -12% | -13% | -11.1% | -4% | -2% | 34.8% | -6% | 7% | 65.6%
CC(=O)NNc1ccc(Cl)cc1[N+](=O)[O-] | 18% | 30% | 51% | -5% | 26% | 25.3% | -6% | 20% | 12.1% | 5% | 4% | 44.1% | 3% | 19% | 77.3% (active) | 28% | 69% | 91% (active)
CCCOC(=O)CSC#N | 39% | 97% (active) | 97.9% (active) | 33% | 98% (active) | 98% (active) | 56% | 98% (active) | 98.2% (active) | 28% | 95% (active) | 97.8% (active) | 33% | 98% (active) | 97.8% (active) | 41% | 98% (active) | 98% (active)
COc1cc(/C=N/NC(=S)Nc2ccccc2)ccc1O | -20% | 13% | 20.8% | -10% | 34% | 27.4% | -7% | 82% (active) | 66.7% | -31% | 9% | -23.4% | -11% | 60% | 77.7% (active) | -16% | 49% | 30.1%
COC(=S)S | 3% | 1% | 41.9% | -2% | 0% | 18.7% | 5% | 0% | -11.4% | -4% | -2% | -45.5% | -3% | -5% | 15.6% | 1% | 6% | -24.7%
CC1CCCCN(CCN(Cc2ccccc2)c2ccccc2)C1 (stereo not drawn) | -1% | 32% | 58.1% | 2% | 29% | 45.9% | 10% | 75% (active) | 73.8% (active) | 4% | 37% | 80.8% (active) | 5% | 52% | 58% | 8% | 42% | 54.1%
O=C1c2ccccc2/C=C\C(c2ccccc2)=N/N1c1ccccc1Cl | 7% | 52% | 84.8% (active) | 0% | 69% | 83.5% (active) | 9% | 81% (active) | 83.8% (active) | -2% | 37% | 60.2% | -4% | 52% | 85.2% (active) | 7% | 48% | 84.7% (active)

Reference: PubChem BioAssay (NCI)
